Test results: PMC4336329 (PLoS ONE, 2015)
Screen size: about 310,000 compounds; about 14,000 (4.5%) showed an effect of 50% or more. Effects have a minus sign here. This is one part of a sample in which strong results are shown more often than they occur.

target: human ether-à-go-go-related gene (hERG) potassium channel (human, UniProt Q12809); experiment: primary screen, population patch clamp on CHO cells stably expressing hERG; higher = less effect of the substance
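Further: peak tail current of the secondary pulse compared with the same well before compound.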

Sequence of human ether-à-go-go-related gene (hERG) potassium channel (Q12809 whole entry, looked up): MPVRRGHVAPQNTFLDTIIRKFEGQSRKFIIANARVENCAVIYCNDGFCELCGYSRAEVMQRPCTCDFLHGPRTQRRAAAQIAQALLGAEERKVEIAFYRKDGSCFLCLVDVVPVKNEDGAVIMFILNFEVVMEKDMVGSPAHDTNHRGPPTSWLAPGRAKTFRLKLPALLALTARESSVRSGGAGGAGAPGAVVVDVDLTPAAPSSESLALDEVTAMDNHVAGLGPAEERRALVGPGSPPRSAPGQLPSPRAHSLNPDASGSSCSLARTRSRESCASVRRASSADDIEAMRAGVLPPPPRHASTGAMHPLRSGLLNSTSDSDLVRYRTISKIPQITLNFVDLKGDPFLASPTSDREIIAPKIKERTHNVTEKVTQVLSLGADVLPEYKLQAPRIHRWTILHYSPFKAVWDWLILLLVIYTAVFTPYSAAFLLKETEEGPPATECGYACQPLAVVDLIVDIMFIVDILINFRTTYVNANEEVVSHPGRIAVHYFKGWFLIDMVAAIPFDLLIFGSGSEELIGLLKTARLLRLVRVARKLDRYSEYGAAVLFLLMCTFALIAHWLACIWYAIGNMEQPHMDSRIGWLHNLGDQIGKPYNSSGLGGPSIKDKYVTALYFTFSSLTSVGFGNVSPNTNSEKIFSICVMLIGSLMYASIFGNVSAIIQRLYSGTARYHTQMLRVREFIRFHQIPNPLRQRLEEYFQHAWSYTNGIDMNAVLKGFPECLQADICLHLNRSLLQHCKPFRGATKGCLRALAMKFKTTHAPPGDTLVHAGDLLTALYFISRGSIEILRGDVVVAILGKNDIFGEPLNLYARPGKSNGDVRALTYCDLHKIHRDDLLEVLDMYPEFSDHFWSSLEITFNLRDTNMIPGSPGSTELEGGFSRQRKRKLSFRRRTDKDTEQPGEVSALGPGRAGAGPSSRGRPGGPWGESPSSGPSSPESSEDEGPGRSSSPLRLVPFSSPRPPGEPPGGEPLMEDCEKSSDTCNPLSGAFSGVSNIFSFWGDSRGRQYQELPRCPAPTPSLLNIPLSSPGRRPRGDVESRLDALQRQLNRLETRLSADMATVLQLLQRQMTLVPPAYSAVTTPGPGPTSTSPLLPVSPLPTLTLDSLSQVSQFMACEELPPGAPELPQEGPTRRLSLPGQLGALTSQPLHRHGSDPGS

SMILES	hERG current change (%, negative = inhibition) at 10uM [%]
COc1ccc(OCCSc2nc(N)cc(=O)[nH]2)cc1	-1.77
CCn1nc(C(=O)OCC(=O)NCC(C)C)c2ccccc2c1=O	0.00988
CC(C)(C)NC(=S)NNC(=O)[C@H]1C[C@@H]1c1ccccc1	11
Cc1nnc2c(NC3CCCCC3)nc3ccccc3n12	1.89
Cn1cc(/C=C2\SC(=S)N(NC(=O)c3ccccc3)C2=O)c2ccccc21	10.6
CCOc1nc(C)ccc1-c1noc(-c2ccccc2OC)n1	12.7
COc1ccc(OC)c(N2Cc3ccccc3C2)c1	12
Brc1cccc(OCCN2CCOCC2)c1.O=C(O)C(=O)O	19
CCOC(=O)CC(=O)CSc1ncnc2c1oc1ccccc12	5.2
O=C(O)C(=O)O.c1ccc(-c2ccccc2OCCOCCN2CCCCC2)cc1	-44.7
O=C(Nc1cccc(C(=O)N2CCN(c3ccc(F)cc3)CC2)c1)c1ccccc1	-58.7
CC(C)CC(N)c1cn([C@@H](CCC(=O)O)C(=O)N2CCNCC2)nn1.Cl (stereo partly shown)	17.2
CNC(=O)CC1C(=O)N(c2ccc(F)cc2)C(=S)N1NC(=O)c1ccc(Br)cc1 (stereo not shown)	2.82
COC(=O)c1ccc(CN2CCCC(CNC(=O)Cc3ccc(OC)cc3)C2)cc1 (stereo not shown)	-14.7
CCOC(=O)CCC(=O)N1CCOCCOCCN(C(=O)CCC(=O)OCC)CCOCC1	-7.63
COc1ccc(C(=O)N2CCC(C(=O)Nc3ccc(C)cc3)CC2)cc1	-75.9
Cc1ccccc1C(=O)NCCNC(=O)c1ccccn1	6.75
CCN(CC)CCCN(C(=O)c1ccc(OC)cc1)c1nc(-c2ccc(OC)cc2)cs1	-73.7
NC(=O)C1CCN(C(=O)c2cc(S(=O)(=O)N3CCOCC3)c(Cl)cc2Cl)CC1	8.61
CN(C)CCCN(C(=O)c1ccc(S(=O)(=O)N2CCOCC2)cc1)c1nc2ccc(F)cc2s1.Cl	-58.7
CCOC(=O)C1(Cc2ccccc2)CCN(Cc2cn(CC(=O)OC)c3ccccc23)CC1	-78.1
O=C(Cc1ccc(Cl)c(Cl)c1)Nc1cccc2ncccc12	20.2

SMILES	hERG current change (%, negative = inhibition) at 10uM [%]
CCOc1ccccc1NC(=O)CSc1nnnn1Cc1ccccc1	-40.5
O=C(NC1CCSc2ccccc21)c1ccc([N+](=O)[O-])cc1 (stereo not shown)	-40.3
CC1CCc2ccc(F)cc2N1S(=O)(=O)c1cccs1 (stereo not shown)	2.36
COc1ccc(C(=O)NC2CCCCCC2)cc1OC1CCN(C(C)=O)CC1	-4.48
O=C(OCc1ccc([N+](=O)[O-])cc1)C1CC(=O)N(CCc2ccccc2)C1 (stereo not shown)	-69.4
CCCn1nc(C(=O)NNC(=O)CCOc2ccccc2OCC)c2ccccc2c1=O	-21.8
COc1ccc2c(CC(=O)Nc3cccc(S(=O)(=O)N4CCOCC4)c3)coc2c1	-32.4
CCOC(=O)C1=C(C)OC(N)=C(C#N)C1c1cc2ccccc2nc1N1CCCCC1 (stereo not shown)	6.3
CCCCOC(=O)Cn1c(=O)oc2ccc(C)cc21	5.97
CCOc1cc(OCC)nc(S(C)(=O)=O)n1	-0.891
O=C(NC1CC1)C1=C[C@@H](c2ccc(Br)cc2)C[C@@H](OCc2ccc(CO)cc2)O1	-56.4
O=C(CSc1nc2ccccc2c(=O)n1Cc1ccco1)Nc1cccc(O)c1	3.9
O=Cc1c(Cl)cccc1Cl	13.9
Cc1ccc2c(CC(=O)NCC3(N4CCOCC4)CCCCC3)coc2c1C	-25.5
O=C(COc1cccc(-n2cnnn2)c1)N1CCOCC1	2.13
CSc1nnc(C)c(=O)n1COC(=O)c1ccc(S(=O)(=O)N2CCCC2)cc1	-22.8
O=C(Nc1cccc(Cl)c1)c1cc(S(=O)(=O)N2CCCCC2)c[nH]1	-9.13
O=C(Cn1c(-c2cscn2)nc2ccccc21)Nc1ccc(Cl)cc1	-7.59
Br.Cc1ccc(C2=CSC3=NCCN23)c(C)c1	-26.8
COc1cccc(CN(C)CC2CCCN(CCc3ccc(Cl)cc3)C2)c1OC (stereo not shown)	-74.5
Cc1cc(S(=O)(=O)N2CCCC2)ccc1OCC(=O)NCc1ccccc1	-11.8
